# Columns and labels:
# Assay in all cases: cross-linking mass spectrometry
# Conditions in all cases: BS3, purified complex
# [1] = target: NSL1 (UniProt Q96IY1)
# [2] = target: SPC24 (UniProt Q8NBT2)
# [3] = target: MIS12 (UniProt Q9H081)
# [4] = target: PMF1 (UniProt Q6P1K2)
# [5] = target: DSN1 (UniProt Q9H410)
# [6] = target: ZWINT (UniProt O95229)
# [7] = target: SPC25 (UniProt Q9HBM1)
# SPC25, sequence (Q9HBM1 whole entry): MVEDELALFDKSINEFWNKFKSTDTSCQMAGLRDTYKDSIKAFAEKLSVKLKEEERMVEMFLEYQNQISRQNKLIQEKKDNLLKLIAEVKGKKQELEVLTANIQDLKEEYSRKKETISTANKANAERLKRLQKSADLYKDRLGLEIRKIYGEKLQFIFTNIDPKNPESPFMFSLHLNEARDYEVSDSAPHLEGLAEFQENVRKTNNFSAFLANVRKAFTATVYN
# NDC80, O14777, sequence (O14777 whole entry): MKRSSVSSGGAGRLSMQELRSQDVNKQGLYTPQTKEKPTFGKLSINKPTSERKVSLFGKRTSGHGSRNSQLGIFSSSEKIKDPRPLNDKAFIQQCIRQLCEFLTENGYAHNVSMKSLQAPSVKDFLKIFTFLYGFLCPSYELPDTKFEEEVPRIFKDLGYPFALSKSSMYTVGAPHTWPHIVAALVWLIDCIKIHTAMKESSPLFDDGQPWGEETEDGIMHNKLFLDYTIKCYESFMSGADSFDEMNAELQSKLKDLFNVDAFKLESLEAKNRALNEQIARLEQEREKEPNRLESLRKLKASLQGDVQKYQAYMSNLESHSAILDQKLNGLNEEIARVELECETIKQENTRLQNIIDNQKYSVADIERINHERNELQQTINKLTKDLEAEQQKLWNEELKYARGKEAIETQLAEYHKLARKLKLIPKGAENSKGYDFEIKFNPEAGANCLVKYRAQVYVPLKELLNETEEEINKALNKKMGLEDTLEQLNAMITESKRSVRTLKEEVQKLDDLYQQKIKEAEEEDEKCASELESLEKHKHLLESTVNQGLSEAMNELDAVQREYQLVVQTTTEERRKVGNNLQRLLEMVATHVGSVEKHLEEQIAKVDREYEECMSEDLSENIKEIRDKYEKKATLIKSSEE
# NSL1, sequence (Q96IY1 whole entry): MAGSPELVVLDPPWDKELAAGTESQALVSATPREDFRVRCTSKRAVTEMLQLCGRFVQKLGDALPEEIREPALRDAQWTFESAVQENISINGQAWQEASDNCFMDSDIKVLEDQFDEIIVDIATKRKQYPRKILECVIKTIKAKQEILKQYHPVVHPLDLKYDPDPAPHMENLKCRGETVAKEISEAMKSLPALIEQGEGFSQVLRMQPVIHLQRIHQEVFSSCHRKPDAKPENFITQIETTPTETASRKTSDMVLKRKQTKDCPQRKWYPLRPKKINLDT
# SPC24, sequence (Q8NBT2 whole entry): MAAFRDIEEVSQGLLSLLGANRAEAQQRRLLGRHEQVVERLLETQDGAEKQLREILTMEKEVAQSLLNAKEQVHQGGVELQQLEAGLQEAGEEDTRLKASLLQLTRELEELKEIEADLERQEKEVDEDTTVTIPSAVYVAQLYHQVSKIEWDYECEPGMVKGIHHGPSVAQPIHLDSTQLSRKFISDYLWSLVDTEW
# CENPC, Q03188, sequence (Q03188 whole entry): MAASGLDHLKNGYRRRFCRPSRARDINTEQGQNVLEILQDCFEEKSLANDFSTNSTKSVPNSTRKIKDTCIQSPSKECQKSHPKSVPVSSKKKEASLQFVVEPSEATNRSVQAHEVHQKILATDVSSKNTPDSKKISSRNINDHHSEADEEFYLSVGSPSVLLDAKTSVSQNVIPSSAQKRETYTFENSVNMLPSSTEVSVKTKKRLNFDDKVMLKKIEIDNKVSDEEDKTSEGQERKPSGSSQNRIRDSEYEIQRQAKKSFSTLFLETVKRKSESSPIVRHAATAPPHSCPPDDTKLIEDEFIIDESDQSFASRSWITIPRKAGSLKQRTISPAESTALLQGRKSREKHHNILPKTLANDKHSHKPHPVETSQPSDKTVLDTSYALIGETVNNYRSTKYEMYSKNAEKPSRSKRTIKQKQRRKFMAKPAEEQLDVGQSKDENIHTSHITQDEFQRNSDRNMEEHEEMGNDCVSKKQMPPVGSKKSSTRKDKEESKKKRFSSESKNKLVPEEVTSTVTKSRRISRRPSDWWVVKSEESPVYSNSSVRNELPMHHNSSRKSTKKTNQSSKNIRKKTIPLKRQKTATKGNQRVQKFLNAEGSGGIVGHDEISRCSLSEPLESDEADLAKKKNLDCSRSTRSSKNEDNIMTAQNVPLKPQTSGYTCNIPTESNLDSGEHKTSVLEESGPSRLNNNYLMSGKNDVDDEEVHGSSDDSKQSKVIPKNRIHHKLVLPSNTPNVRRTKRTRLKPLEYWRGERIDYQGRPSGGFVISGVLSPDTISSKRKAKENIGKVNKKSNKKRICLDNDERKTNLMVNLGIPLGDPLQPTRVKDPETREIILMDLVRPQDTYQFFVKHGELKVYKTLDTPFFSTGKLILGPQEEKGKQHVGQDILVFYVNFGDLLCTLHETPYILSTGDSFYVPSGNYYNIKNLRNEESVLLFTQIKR
# ZWINT, sequence (O95229 whole entry): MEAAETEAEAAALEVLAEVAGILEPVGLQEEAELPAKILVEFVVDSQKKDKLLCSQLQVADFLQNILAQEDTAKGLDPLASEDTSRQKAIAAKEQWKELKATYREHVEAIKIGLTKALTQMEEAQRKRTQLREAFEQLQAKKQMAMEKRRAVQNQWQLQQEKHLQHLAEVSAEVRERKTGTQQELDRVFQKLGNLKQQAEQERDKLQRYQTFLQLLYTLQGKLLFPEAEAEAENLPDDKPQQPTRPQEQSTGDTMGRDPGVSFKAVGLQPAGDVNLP
# ZWINT, O95229, sequence (O95229 whole entry): as above
# NSL1, Q96IY1, sequence (Q96IY1 whole entry): as the sequence (Q96IY1 whole entry) above
# DSN1, sequence (Q9H410 whole entry): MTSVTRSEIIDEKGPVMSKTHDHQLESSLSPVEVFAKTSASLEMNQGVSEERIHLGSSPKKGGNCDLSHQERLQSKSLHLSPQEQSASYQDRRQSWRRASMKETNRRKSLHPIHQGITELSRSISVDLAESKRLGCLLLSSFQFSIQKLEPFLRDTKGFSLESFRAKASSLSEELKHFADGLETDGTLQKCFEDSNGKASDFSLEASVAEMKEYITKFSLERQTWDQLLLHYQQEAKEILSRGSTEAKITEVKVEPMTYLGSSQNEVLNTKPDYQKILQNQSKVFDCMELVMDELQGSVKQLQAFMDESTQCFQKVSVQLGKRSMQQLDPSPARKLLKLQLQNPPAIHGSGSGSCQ
# MIS12, sequence (Q9H081 whole entry): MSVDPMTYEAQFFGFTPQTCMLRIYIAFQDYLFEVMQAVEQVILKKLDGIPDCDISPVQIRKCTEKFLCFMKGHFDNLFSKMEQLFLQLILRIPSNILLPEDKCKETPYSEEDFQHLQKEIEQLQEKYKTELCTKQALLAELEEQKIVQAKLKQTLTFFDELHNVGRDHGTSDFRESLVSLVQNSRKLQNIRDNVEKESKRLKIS
# PMF1, Q6P1K2, sequence (Q6P1K2 whole entry): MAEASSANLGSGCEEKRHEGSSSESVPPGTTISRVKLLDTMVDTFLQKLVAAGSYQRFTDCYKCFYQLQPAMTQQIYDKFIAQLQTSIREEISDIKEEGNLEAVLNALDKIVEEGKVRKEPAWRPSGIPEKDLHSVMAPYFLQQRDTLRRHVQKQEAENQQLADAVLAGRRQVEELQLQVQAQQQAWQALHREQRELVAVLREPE
# PMF1, sequence (Q6P1K2 whole entry): as above
substance,measurement,setting,value
"KNL1, Q8NG31",cross-linked residues,[1],K2247 - K268
"ZWINT, O95229",cross-linked residues,[1],K196 - K262
"PMF1, Q6P1K2",cross-linked residues,[2],K79 - K98
"CENPC, Q03188",cross-linked residues,[3],K45 - K81
same,cross-linked residues,[4],K45 - K48
"NDC80, O14777",cross-linked residues,[5],K300 - K315
same,cross-linked residues,[2],K624 - K50
same,cross-linked residues,[6],K271 - K141
"NSL1, Q96IY1",cross-linked residues,[7],K275 - K203
